# This is a sample that favours compounds with a hit; in the whole collection about 4.5% have one here.
# ssDAF12 agonist – S. stercoralis DAF-12 activation, primary screen. activation, % at 6.8 µM. HEK293 ssDAF-12/GRIP1 lit1-tk-luc reporter, luminescence; % of 3 µM dafachronic acid response. AID 652126. hit rate 1% among 370,000;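 active = activation above the mean over all tested compounds plus 3 SD, cut at about 0.9% in these data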;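 also: 0% = DMSO-only wells and 100% = 3 µM delta7-dafachronic acid wells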
# hcDAF12 agonist – H. contortus DAF-12 activation, primary screen. HEK293 hcDAF-12 lit1-tk-luc reporter, luminescence; 0% DMSO, 100% Δ7-dafachronic acid. hit rate 1.4% among 370,000. activation, % at 6.8 µM;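 active = activation above the mean of all tested compounds plus 3 SD, cut at about 5.5% in these data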;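 also: 100% = response to 3 µM Δ7-dafachronic acid high control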
# DAX1 inh-1 – DAX1 (NR0B1) inhibition, primary screen | HEK293T StAR-luciferase reporter, SF-1/DAX-1 repression relief | inhibition, % at 6.8 µM | hit rate 1.1% among 370,000;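 active = inhibition above the mean over all tested compounds plus 3 SD, cut at about 3.6% in these data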;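 also: 0% = DAX-1 cells with DMSO and 100% = cells lacking DAX-1 with DMSO; higher inhibition means more luminescence from relief of DAX-1 repression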
# DAX1 inh-2 – inhibitors of human orphan nuclear receptor DAX1 (NR0B1); inhibition, % at 6.75 µM; HEK293 Gal4-DAX1 luciferase reporter, luminescence; hit rate 0.99% among 340,000;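 active = inhibition above the mean over all tested compounds plus 3 SD, cut at about 4.2% in these data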;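 also: 0% = DAX1-transfected cells with DMSO and 100% = empty-vector control cells with DMSO; inhibition shows as a rise in luminescence from relieved DAX1 repression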
# Target sequence (P51843 207-470 limits assumed): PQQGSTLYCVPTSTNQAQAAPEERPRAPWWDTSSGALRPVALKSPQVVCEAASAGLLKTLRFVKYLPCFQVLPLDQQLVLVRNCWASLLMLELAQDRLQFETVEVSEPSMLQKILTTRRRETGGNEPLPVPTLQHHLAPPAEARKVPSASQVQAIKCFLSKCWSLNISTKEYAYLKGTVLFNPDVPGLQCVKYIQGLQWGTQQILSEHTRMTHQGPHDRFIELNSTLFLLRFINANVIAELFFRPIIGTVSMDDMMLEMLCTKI
# GAA850 FXN act – increases GAA850 frataxin promoter reporter activity. HEK293 lucGAA850 FXN promoter luciferase reporter, 24 h; percent of 10 µM SAHA response. activation, % at 6 µM. hit rate 0.56% among 360,000;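 active = activation above the average of all compounds screened plus 3 SD, cutoff fixed separately per campaign, cut at about 7.5% in these data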;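 also: 0% = DMSO wells and 100% = 10 µM SAHA wells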
# hgDAF12 agonist – agonists of H. glycines DAF-12 nuclear receptor; HEK293 GAL4-hgDAF12 UAS-luciferase reporter, agonist luminescence; normalized to butyrate control; activation, % at 6.8 µM; hit rate 1.8% among 370,000; AID 687014;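 active = activation above a cutoff set at the mean of all screened compounds plus 3 SD, cut at about 10% in these data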;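 also: 0% = DMSO wells and 100% = sodium butyrate wells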
# * = called active by the depositor; nt = not tested or not shown.
SMILES,ssDAF12 agonist,hcDAF12 agonist,DAX1 inh-1,DAX1 inh-2,GAA850 FXN act,hgDAF12 agonist
Clc1ccc(-n2nnc(-c3cccnc3Cl)n2)cc1Cl,-0.4,1.9,0.6,1.3,3.3,5.0
O=C1OCCN1C(=O)[C@H]1[C@H](c2ccc(Cl)cc2)C(c2ccc(F)cc2)=NN1c1ccccc1,-1.2,0.9,3.8*,-0.5,-1.2,2.6
CCN(C(=O)CN1CCN(c2nc(-c3ccccc3)cs2)CC1)c1ccccc1C,-2.0,-2.1,-1.9,nt,nt,-5.2
CCOC(=O)N1CCN(C(=O)C[C@H]2C[C@@]3(C(=O)OC)C(=C[C@H](COCc4ccccc4)O[C@@H]3C)N(CCc3ccc(OC)c(OC)c3)C2=O)CC1,-1.5,-3.1,1.3,nt,nt,-1.3
O=C(O)c1cc([N+](=O)[O-])ccc1Nc1ccccc1,-1.5,-3.1,-0.2,4.3*,-2.4,-3.4
Cc1cc(C)n2nc(C(=O)Nc3ccc4c(c3)OCO4)nc2n1,-0.7,0.4,1.8,-0.1,2.9,2.1
CCN(C(=O)C1CCCN1S(=O)(=O)c1cccnc1)c1ccccc1 (stereo unspecified),-1.1,1.3,1.2,nt,nt,-1.7
CCCc1nc2c(C)cc(Br)cn2c1Cc1ccsc1,-0.4,1.3,-1.1,nt,nt,6.9
COC1=CC(=O)OC(c2cccc(Cl)c2)C1 (stereo unspecified),-1.3,-0.9,-0.6,nt,nt,2.2
O=C(NC(=S)Nc1ccc2c(c1)OCCO2)c1ccco1,-0.1,3.9,2.4,4.5*,1.6,10.9*
CCc1cccc(C)c1NC(=O)CSc1n[nH]c(N)n1,-0.7,0.9,4.2*,0.1,-0.2,1.9
O=S(=O)(/N=C(/Nc1nc2ccccc2s1)c1ccccc1)c1ccc(F)cc1,0.9*,4.2,4.4*,6.4*,1.1,10.7*
COc1ccc2c(=O)c(-c3ccc4c(c3)OCO4)coc2c1,0.6,5.7*,3.5,2.4,-0.9,17.2*
CC(=O)Nc1cc(-c2ccc(N(C)C)cc2)cn2c(-c3ccc(F)cc3)cnc12,-1.0,2.0,-0.6,nt,4.0,3.0
CCOC(=O)N1CCC(N2C(=O)c3ccccc3C2Nc2ccc3c(C)cc(=O)oc3c2)CC1 (stereo unspecified),-1.5,4.2,0.6,5.4*,0.5,-1.7
COc1cc(CNc2ccc(N3CCN(C(C)=O)CC3)cc2)ccc1OCc1ccc(F)cc1,-1.5,-0.8,-1.1,-0.3,0.0,11.2*
CN(C)S(=O)(=O)c1ccc(N2CCCC2)c(C(=O)Nc2nc3ccccc3s2)c1,1.9*,4.0,1.2,-0.7,0.0,3.0
COc1ccc(Cc2nc3ccc(C(=O)NCC(C)(C)OC)cc3o2)cc1,-0.2,4.3,1.6,4.6*,4.1,8.9
Cc1nc2ccccc2nc(C)c1=NOCc1ccc(C#N)cc1,0.3,4.1,1.9,1.9,7.4,11.4*
CCN1CCN(c2nc(-c3cccnc3)nc3ccccc23)CC1,-0.7,5.7*,1.4,0.0,0.8,4.7
COC(=O)[C@]12C=CCN1[C@H](c1ccc(C(F)(F)F)cc1)c1c(c3ccccc3n1S(=O)(=O)c1ccc(C)cc1)C2,-0.6,2.5,1.0,nt,nt,1.4
Cn1c(CNC(=O)c2ccccc2F)cc2ccccc21,-0.7,4.1,0.4,1.2,3.3,0.9
O=C(Nc1ccc(F)cc1F)c1ccc(-n2cccn2)nc1,-1.7,-1.4,0.0,-0.6,-0.8,3.1
O=C(CC(=O)c1ccccc1)Nc1ccccc1,-0.2,2.4,1.0,4.5*,2.9,5.7
O=C(NC1CCCCC1)C(c1ccnc2ccccc12)n1c(=O)c(-c2ccco2)nc2ccccc21 (stereo unspecified),1.1*,2.0,1.7,nt,nt,4.1
SMILES,ssDAF12 agonist,hcDAF12 agonist,DAX1 inh-1,DAX1 inh-2,GAA850 FXN act,hgDAF12 agonist
O=C(CCS(=O)(=O)c1ccccc1)Nc1nc2cc3c(cc2s1)OCCO3,-1.1,1.9,-0.8,1.2,1.3,7.8
O=C1c2[nH]nc(-c3ccccc3)c2C(c2ccc(F)cc2)N1Cc1ccccc1 (stereo unspecified),-1.1,-0.2,-0.2,nt,nt,-1.1
O=C(NC(=S)NC1CCCc2ccccc21)c1ccco1 (stereo unspecified),-1.8,-0.7,-0.9,0.1,2.3,-1.0
C/C(=N\NC(=S)NC(C)C)c1cccc([N+](=O)[O-])c1,-1.7,-1.9,-1.0,1.1,-0.1,2.6
CCN(CC)CCCNC(=O)c1nn2c(C(F)(F)F)cc(-c3ccccc3)nc2c1Cl,-0.7,-0.1,0.8,-3.2,-0.7,-2.9
COc1ccc(CC(=O)NCc2cn3ccsc3n2)cc1,-0.7,-0.6,0.0,3.3,-2.1,-1.1
Cn1cccc1C(=O)NCCc1ccccc1,-0.4,4.2,2.3,0.3,1.6,13.2*
Fc1ccc(-c2nc3ccc(Cl)cn3c2Cc2ccccc2)cc1,-0.9,-0.1,1.0,0.4,2.1,6.1
Cc1ccc(-n2c(Cc3cccs3)nnc2SCC(=O)Nc2ccc(OCc3ccccc3)cc2)cc1,-1.5,0.1,-2.1,nt,nt,1.9
COc1ccc(S(=O)(=O)N(C)C[C@H]2Oc3ccc(NC(=O)Nc4ccc(C(F)(F)F)cc4)cc3C(=O)N([C@H](C)CO)C[C@@H]2C)cc1,-1.3,-0.3,0.0,0.2,-2.4,-1.1
C/C(Cn1cnc([N+](=O)[O-])n1)=N\NC(=O)c1cccc(F)c1,0.8,1.9,-0.3,1.8,-1.9,10.8*
C[C@H](CO)N1C[C@H](C)[C@@H](CN(C)S(=O)(=O)c2ccccc2)Oc2ccc(NC(=O)C3CCCCC3)cc2C1=O,-1.4,-0.6,-0.1,-0.4,-1.8,-1.6
O=C(/C=C\Nc1ccccn1)c1ccc(Cl)cc1,-0.3,5.5,4.2*,-4.5,-5.7,7.4
Cc1cc2nc(-c3ccc(F)cc3)c(CC3CCCCC3)n2c(C)c1Br,1.0*,5.4,-0.4,nt,nt,3.5
COC(=O)c1ccc2nc(-c3ccco3)c(Cc3ccccc3OC)n2c1,1.3*,2.4,-1.9,nt,nt,6.0
Clc1ccc(OCCOc2ccc(Br)nc2Br)c(Cl)c1,-1.9,-2.0,nt,nt,nt,6.0
CC(C)(C)OC(=O)N1c2ccccc2[C@]2(N3CCCC3)C[C@H](C(=O)O)N(C(=O)OC(C)(C)C)[C@H]12,-0.7,-0.1,0.2,nt,nt,4.8
O=C(NC(=S)NC1CCC(O)CC1)c1ccco1 (stereo unspecified),-0.7,-1.1,4.1*,0.2,1.5,4.2
Cc1cccc(Cn2cc(CN3CC(N4CCN(CCOC(=O)c5cc6ccccc6o5)CC4)CS3(=O)=O)nn2)c1 (stereo unspecified),-0.4,0.5,0.1,nt,nt,-1.3
CC(C)n1c(CCC(=O)O)ccc1-c1ccccc1,-1.9,-0.1,0.5,4.3*,0.9,-0.6
Cc1cccc(NC(=S)N2CCN(Cc3ccccc3)CC2)c1C,-0.8,5.9*,0.4,-0.8,0.8,1.2
CC(/C=N/NC(=O)c1c(Br)cnn1C)=C\c1ccccc1,-1.5,0.8,1.1,-2.0,5.0,4.3

# Compound activity from PubChem BioAssay.
